From PubChem BioAssay (NCATS)
Inconclusive results are not listed. Entries that show only a call come without a potency. The source made the active and inactive calls. Unless noted, the call rests on the fitted dose curve; in most records, active means well fitted curve in the direction sought with a large enough effect; inconclusive means small, poorly fitted or top-dose-only effect, or another doubt; inactive means no such curve, though single readings can be large; an effect the other way counts as inactive or inconclusive.

Tests used:
[1] = test system: Zika virus NS2B-NS3 protease; test: Primary screen GU AMC qHTS for Zika virus inhibitors (AID 1347154); further: nearly all actives have a fitted effect of over 70% in size
Method in brief: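 Unlinked Zika NS2B hydrophilic domain–NS3 protease complex at 25 nM in 10 mM Tris-HCl pH 8.0, 0.01% Tween 20, with an AMC peptide substrate. Fluorescence change (340/450 nm) over 15 min at room temperature, normalized to controls, fitted to 4-parameter Hill.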

[2] = Validation of Assay for Modulators of Lamin A Splicing (AID 1459; active means well fitted curve in the direction sought with a large enough effect in the signal ratio; the % refers to the signal ratio;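 further: cells exposed to compound for two days before reading; ratio rise marks activators and ratio drop marks inhibitors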)
Method in brief: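 S3 HeLa stably expressing lamin A-EGFP splicing minigene and DsRed2, 600 cells/well in Opti-MEM with 2% FBS, treated 48 h at 37C; laser-scanning cytometry gives GFP/RFP total intensity ratio; ancitabine positive control, 0.5% DMSO vehicle.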

[3] = qHTS Assay for Lipid Storage Modulators (AID 1519; calls by dose curve); settings: Drosophila S3 cells, BODIPY lipid droplet/cell ratio, laser cytometry, cells loaded with oleic acid
Method in brief: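 Cells seeded at 5,000 per well were treated with compounds over a concentration series and loaded with oleic acid (400 uM, as added). Lipid droplet fluorescence (488 nm excitation, 500-530 nm channel) was read by laser-scanning cytometry and normalized to 20 uM Triacsin C.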

[4] = molecular target: DNA repair nuclease/redox regulator APEX1 (Homo sapiens) (UniProt P27695); test: qHTS Validation Assay for Inhibitors of the Human Apurinic/apyrimidinic Endonuclease 1 (APE1) (AID 1705;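 further: TAMRA fluorescence gain over two minutes as APE1 cuts a quenched THF abasic duplex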)
Method in brief: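 Fluorogenic double-stranded THF abasic-site substrate (5'-TAMRA/3'-BHQ-2), 50 nM final. Enzyme preincubated with compound 15 min at room temperature, then substrate added. Kinetic fluorescence (ex 525/em 598 nm) read three times at 60 s intervals; activity taken as third-minus-first read difference.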

[5] = Counterscreen for APE1 Inhibitors: Fluorescent Dye Displacement Validation Assay (AID 1707)
Method in brief: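 Thiazole Orange displacement from dsDNA: 250 nM ThO with 50 nM TAMRA-labelled abasic-site (tetrahydrofuran) duplex in 50 mM Tris-HCl pH7.5, 50mM NaCl, 2 mM MgCl2, 0.01% Tween-20. Loss of endpoint fluorescence (ex 480 nm, em 540 nm) flags DNA binders.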

[6] = molecular target: Endonuclease 4 (Escherichia coli (strain K12)) (UniProt P0A6C1); test: Counterscreen for APE1 Inhibitors: qHTS Validation Assay for Inhibitors of Endonuclease IV (AID 1708)
Method in brief: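 E. coli EndoIV at 2 nM final, preincubated 15 min at room temperature with compound, then 50 nM TAMRA/BHQ-2 THF abasic-site duplex added. Buffer: 50 mM Tris-HCl pH 7.5, 50 mM NaCl, 2 mM MgCl2, 1 mM DTT, 0.01% Tween-20. Kinetic fluorescence increase, third minus first read.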

[7] = qHTS for differential inhibitors of proliferation of Plasmodium falciparum line 7G8 (AID 1815);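 further: parasite growth measured after three days of incubation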
[8] = qHTS for differential inhibitors of proliferation of Plasmodium falciparum line GB4 (AID 1816); settings: Potency: Plasmodium falciparum GB4 proliferation inhibition;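 further: parasite growth measured after 72 h incubation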
[9] = qHTS for differential inhibitors of proliferation of Plasmodium falciparum line 3D7 (AID 1876);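 further: parasite growth measured after three days of culture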
[10] = qHTS for differential inhibitors of proliferation of Plasmodium falciparum line D10 (AID 1877);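 further: parasites grown with compound for 72 h before DNA staining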
[11] = qHTS for differential inhibitors of proliferation of Plasmodium falciparum line Dd2 (AID 1882); settings: Potency: Plasmodium falciparum Dd2 proliferation inhibition; further: nearly all actives have a fitted effect of over 65% in size
Method in brief: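 Dd2-infected erythrocytes (0.3% parasitemia, 2.5% hematocrit final) incubated with compound 72 h at 37 C, 5% CO2; lysed with saponin/Triton buffer containing SYBR Green I, incubated overnight in the dark, then read by fluorescence (485/535 nm). Normalized to 0.29 uM artemisinin and DMSO.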

[12] = qHTS for differential inhibitors of proliferation of Plasmodium falciparum line W2 (AID 1883); settings: Potency: Plasmodium falciparum W2 proliferation inhibition;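 further: parasites grown with compound for 72 h before lysis and staining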
[13] = qHTS for differential inhibitors of proliferation of Plasmodium falciparum line HB3 (AID 1886); settings: Potency: Plasmodium falciparum HB3 proliferation inhibition;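 further: parasites grown with compound for 72 h before SYBR Green readout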
[14] = qHTS Assay for Modulators of Human Peripheral Myelin Protein 22 (PMP22) Expression/Activity (AID 1967; active means well fitted curve in the direction sought with a large enough effect in the signal ratio; the % refers to the signal ratio)
Method in brief: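 Mouse MSC80 Schwann cells carrying Pmp22 promoter–green click beetle luciferase plus EF-alpha–red luciferase control, dosed 24 h at 37 °C. Dual-filter luminescence, overlap-corrected; %Activity from green/red ratio normalised to untreated cells, concentration-response curves fitted.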

[15] = molecular target: Ferritin light chain (Equus caballus) (UniProt P02791); test: qHTS Validation Assay for Identification of Novel General Anesthetics (AID 2323)
Method in brief: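 Horse-spleen apoferritin (10 uM) in PBS with 50% saturated 1-aminoanthracene; compounds pin-transferred, 10 min at room temperature. Fluorescence read at 380/535 nm, normalized to free 1-AMA and 1-AMA/apoferritin values; four-parameter Hill fit.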

[16] = molecular target: ATP-dependent DNA helicase Q1 (Homo sapiens) (UniProt P46063); test: qHTS Validation Assay for Inhibitors of RecQ-Like Dna Helicase 1 (RECQ1) (AID 2353)
Method in brief: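 50 nM RECQ1T1 preincubated 15 min with compound in Tris pH 8.0 buffer with MgCl2, DTT, Tween-20 and 2.5 ug/ml poly(dI-dC); started with 200 nM TAMRA/BHQ-2 forked duplex and 2 mM ATP. Unwinding read as fluorescence (525/598 nm), two reads 2 h apart.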

[17] = molecular target: RecQ-like DNA helicase BLM (Homo sapiens) (UniProt P54132); test: qHTS Validation Assay for Inhibitors of Bloom's syndrome helicase (BLM) (AID 2364)
Method in brief: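 50 nM BLM preincubated 15 min at room temperature with compound in pH 8.0 Tris buffer containing 2.5 ug/ml poly(dI-dC); started with 200 nM TAMRA/BHQ-2 forked duplex and 2 mM ATP (final). Unwinding read as TAMRA fluorescence increase, two reads 2 h apart.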

[18] = Quantitative high throughput screen for delayed death inhibitors of the malarial parasite plastid, 96 hour incubation (AID 488745); further: nearly all actives have a fitted effect of over 70% in size
Method in brief: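 Luciferase-expressing P. falciparum in erythrocytes (2% hematocrit, 0.1% parasitemia) incubated with compound for 96 h at 37 C, 5% CO2, in RPMI 1640 with 0.5% Albumax. Growth inhibition read as decreased luminescence.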

[19] = Quantitative high throughput screen for delayed death inhibitors of the malarial parasite plastid, 48 hour incubation (AID 488752); further: nearly all actives have a fitted effect of over 65% in size
Method in brief: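 Erythrocytes infected with firefly luciferase-expressing P. falciparum (2% hematocrit, 0.1% parasitemia) cultured with compound for 48 h at 37 C, 5% CO2, in RPMI 1640/0.5% Albumax. Growth inhibition read as loss of luminescence.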

[20] = molecular target: M-phase phosphoprotein 8 (Homo sapiens) (UniProt Q99549); test: qHTS Validation Assay for Inhibitors for MPP8 Chromodomain Interactions with Methylated Histone Tails (AID 488949); further: top concentration of the series differs between compounds; nearly all actives have a fitted effect of over 55% in size
Method in brief: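 MPP8 (50 nM) was pre-bound to 50 nM biotinylated H3(1-18)K9me3 peptide in PBS pH 7.4 with 0.01% Tween-20. Compounds were then added for 30 min at room temperature, and complex disruption was read by AlphaScreen with streptavidin donor and nickel-chelate acceptor beads.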

[21] = molecular target: Transient receptor potential cation channel subfamily V member 1 (Homo sapiens) (UniProt Q8NER1); test: HTS Assay for Compounds that Act as Enhancers of the Vanilloid Receptor 1 (AID 488979)
Method in brief: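 TRPV1 cells loaded with Fluo-8 calcium dye; compound added and Ca2+ signal (ex 480/em 520 nm) followed 3 min, then capsaicin at EC20 added and read 2 more min to detect enhancement.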

[22] = molecular target: Thyrotropin receptor (Homo sapiens) (UniProt P16473); test: qHTS Assay for Antagonists of the Thyroid Stimulating Hormone Receptor (AID 488980)
Method in brief: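 TSHR-transfected HEK293 cells (2000/well) in HEPES-buffered HBSS with 70 uM RO 20-1724 were stimulated with 4 nM TSH (EC80, final) in the presence of compound. cAMP was measured by HTRF competition after lysis and 30 min at RT.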

[23] = molecular target: Thyrotropin-releasing hormone receptor (Homo sapiens) (UniProt P34981); test: qHTS for Small Molecule Agonists and Allosteric Enhancers of Human TRH Receptor: Validation Screen for Agonists (AID 493127;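 active means calcium activation more than 3 SD above the typical response in the agonist read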); settings: TRH receptor agonist cell assay; at 2 µM; stronger effect = higher value
Method in brief: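 TRHR cells loaded with fluo-8 calcium dye; FDSS kinetic fluorescence (Ex 480/Em 530) read at 1 s/cycle after 23 nL compound addition. Agonist-mode calcium response recorded before the 10 nM TRH (EC20) addition.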

[24] = Validation screen for small molecules that induce DNA re-replication in SW480 colon adenocarcinoma cells (AID 504364)
Method in brief: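 SW480 cells (250/well) exposed 48 h at 37 C, 5% CO2, then Hoechst-stained 40 min. Nuclear DNA content imaged by fluorescence scanning (405 nm excitation, 500-530 nm emission); re-replication scored as increased nuclei with elevated intensity.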

[25] = molecular target: Voltage-gated inwardly rectifying potassium channel KCNH2 (Homo sapiens) (UniProt Q12809); test: qHTS Assay for Small Molecule Inhibitors of the Human hERG Channel Activity (AID 588834);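 further: top concentration of the series differs between compounds; lower thallium flux fluorescence means stronger hERG block; nearly all actives have a fitted effect of over 50% in size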
Method in brief: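 U2OS cells BacMam-transduced with hERG, 2000 cells/well, compound ~10 min at 37 °C before stimulation buffer. FluxOR thallium flux fluorescence read kinetically on FDSS; decrease indicates block; AC50 from Hill fits.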

[26] = Primary qHTS for small molecule stabilizers of the endoplasmic reticulum resident proteome: Secreted ER Calcium Modulated Protein (SERCaMP) assay (AID 1508630)
Method in brief: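 GLuc-SERCaMP-expressing SH-SY5Y cells, pretreated 16 h with compound, are challenged with thapsigargin to empty ER calcium stores; after 4 h, coelenterazine is added directly to the medium and luminescence is imaged.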

Thyrotropin receptor (Homo sapiens), sequence (P16473 whole entry, looked up): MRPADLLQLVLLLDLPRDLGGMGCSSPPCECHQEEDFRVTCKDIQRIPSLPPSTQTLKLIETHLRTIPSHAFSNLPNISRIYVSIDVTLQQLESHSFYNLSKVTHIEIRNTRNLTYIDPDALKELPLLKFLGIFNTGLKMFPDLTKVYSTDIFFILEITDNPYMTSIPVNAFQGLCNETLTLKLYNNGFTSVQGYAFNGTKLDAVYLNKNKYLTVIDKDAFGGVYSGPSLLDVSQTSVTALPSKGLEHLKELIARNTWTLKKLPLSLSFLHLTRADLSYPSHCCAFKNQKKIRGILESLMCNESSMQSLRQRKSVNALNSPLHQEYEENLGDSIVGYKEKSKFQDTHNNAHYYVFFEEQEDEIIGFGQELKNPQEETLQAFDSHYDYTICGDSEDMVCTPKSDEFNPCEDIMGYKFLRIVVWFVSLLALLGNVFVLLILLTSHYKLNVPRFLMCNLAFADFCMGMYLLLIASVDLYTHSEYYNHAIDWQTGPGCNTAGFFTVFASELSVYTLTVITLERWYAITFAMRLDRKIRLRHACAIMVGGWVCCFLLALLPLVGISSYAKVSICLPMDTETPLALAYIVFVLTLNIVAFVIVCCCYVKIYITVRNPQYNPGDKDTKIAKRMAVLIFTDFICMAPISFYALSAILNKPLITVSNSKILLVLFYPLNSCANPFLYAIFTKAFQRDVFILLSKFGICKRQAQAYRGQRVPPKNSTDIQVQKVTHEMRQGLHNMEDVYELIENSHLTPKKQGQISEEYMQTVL
RecQ-like DNA helicase BLM (Homo sapiens), sequence (P54132 whole entry, looked up): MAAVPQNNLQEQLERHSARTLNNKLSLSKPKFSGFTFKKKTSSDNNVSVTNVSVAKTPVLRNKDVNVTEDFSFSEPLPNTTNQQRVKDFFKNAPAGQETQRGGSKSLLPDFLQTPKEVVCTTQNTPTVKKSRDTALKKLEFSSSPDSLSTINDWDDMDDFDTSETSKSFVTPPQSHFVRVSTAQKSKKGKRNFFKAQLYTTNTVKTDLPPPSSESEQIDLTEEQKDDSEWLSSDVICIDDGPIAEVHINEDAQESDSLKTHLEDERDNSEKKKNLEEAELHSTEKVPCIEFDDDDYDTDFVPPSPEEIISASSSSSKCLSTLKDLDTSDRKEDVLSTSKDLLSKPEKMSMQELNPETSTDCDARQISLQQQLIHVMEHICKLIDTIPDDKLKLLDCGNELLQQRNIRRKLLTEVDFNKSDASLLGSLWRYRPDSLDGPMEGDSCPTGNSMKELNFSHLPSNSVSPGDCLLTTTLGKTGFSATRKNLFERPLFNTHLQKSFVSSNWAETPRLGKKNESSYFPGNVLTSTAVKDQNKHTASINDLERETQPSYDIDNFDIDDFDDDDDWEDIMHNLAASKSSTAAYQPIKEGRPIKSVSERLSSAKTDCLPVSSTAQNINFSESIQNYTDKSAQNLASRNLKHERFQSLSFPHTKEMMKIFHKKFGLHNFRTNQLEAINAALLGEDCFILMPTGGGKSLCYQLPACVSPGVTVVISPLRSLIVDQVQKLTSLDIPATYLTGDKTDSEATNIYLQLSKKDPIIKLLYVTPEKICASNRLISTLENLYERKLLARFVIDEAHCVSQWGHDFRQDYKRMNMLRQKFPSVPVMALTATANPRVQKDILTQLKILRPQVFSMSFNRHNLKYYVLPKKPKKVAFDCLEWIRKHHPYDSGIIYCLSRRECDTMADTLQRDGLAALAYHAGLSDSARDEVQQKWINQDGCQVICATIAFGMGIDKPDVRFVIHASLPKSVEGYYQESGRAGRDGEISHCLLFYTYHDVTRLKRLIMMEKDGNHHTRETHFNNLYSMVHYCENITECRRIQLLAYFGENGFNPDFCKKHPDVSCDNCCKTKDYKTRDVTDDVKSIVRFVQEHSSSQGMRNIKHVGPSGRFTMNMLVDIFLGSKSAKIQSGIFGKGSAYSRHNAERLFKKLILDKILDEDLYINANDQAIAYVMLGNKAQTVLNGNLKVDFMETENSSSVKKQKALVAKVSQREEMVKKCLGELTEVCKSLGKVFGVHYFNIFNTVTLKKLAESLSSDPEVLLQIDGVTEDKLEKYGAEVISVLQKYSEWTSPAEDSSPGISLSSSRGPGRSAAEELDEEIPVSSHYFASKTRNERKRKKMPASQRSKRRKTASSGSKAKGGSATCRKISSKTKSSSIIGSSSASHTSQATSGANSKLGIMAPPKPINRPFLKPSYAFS
M-phase phosphoprotein 8 (Homo sapiens), sequence (Q99549 whole entry, looked up): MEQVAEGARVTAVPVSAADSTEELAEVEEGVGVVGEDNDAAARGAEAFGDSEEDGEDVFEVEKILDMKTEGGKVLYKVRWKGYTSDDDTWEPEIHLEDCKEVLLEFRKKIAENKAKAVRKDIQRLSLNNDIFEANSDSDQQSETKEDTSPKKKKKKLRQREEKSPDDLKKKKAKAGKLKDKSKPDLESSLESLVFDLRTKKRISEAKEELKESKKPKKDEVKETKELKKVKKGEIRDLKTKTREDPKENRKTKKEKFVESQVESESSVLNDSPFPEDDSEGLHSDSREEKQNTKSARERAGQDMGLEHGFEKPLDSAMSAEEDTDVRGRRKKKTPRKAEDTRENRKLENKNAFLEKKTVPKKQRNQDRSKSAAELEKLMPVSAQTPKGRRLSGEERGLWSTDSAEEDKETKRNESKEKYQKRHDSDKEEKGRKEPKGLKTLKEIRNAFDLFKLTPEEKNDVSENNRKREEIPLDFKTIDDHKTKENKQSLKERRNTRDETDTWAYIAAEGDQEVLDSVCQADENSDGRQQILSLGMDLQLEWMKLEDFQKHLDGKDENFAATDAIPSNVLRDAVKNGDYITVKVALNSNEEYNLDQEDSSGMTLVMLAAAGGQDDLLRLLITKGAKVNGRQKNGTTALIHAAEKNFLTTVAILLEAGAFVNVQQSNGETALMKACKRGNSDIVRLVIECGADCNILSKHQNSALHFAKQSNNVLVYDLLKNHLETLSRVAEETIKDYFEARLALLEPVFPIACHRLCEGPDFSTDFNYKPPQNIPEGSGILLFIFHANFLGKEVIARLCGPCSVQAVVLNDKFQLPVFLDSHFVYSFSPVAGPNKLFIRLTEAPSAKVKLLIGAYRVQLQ
DNA repair nuclease/redox regulator APEX1 (Homo sapiens), sequence (P27695 whole entry, looked up): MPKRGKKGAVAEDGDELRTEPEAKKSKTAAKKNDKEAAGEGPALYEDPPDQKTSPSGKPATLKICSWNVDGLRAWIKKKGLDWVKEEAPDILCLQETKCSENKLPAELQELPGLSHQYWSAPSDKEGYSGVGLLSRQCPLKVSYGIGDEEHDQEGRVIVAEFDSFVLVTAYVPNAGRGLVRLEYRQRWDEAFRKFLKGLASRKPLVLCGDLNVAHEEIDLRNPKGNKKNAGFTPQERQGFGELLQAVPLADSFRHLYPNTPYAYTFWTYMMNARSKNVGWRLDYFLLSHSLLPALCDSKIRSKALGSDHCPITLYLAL
Voltage-gated inwardly rectifying potassium channel KCNH2 (Homo sapiens), sequence (Q12809 whole entry, looked up): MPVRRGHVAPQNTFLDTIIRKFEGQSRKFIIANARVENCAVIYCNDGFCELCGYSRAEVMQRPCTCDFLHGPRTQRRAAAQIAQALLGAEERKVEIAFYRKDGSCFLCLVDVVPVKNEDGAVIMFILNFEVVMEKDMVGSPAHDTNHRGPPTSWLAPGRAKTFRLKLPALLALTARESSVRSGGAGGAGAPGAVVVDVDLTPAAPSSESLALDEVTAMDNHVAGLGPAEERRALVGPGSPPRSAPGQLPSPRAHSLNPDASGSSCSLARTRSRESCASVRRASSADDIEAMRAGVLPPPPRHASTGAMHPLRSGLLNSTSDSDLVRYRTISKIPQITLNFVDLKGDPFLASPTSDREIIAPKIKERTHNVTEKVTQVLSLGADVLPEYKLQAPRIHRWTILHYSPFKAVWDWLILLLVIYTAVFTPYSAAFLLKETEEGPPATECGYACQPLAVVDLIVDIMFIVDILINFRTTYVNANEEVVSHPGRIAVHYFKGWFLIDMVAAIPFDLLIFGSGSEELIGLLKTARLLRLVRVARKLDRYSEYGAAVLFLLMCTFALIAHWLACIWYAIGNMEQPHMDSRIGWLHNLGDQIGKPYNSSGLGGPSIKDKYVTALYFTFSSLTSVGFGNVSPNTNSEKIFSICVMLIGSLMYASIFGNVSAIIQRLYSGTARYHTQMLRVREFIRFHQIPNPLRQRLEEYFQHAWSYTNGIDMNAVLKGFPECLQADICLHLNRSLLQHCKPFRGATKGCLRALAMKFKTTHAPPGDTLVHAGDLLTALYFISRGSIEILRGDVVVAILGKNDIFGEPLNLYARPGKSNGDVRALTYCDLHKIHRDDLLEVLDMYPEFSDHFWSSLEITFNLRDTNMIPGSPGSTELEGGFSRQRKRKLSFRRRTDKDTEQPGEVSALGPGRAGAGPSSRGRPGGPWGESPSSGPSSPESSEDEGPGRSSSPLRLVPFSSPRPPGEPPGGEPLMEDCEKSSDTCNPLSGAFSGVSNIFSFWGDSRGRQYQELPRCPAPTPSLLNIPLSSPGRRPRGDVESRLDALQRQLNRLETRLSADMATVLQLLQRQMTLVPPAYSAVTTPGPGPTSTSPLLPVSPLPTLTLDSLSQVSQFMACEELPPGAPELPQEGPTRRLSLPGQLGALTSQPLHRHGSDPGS
Ferritin light chain (Equus caballus), sequence (P02791 2-175 limits assumed): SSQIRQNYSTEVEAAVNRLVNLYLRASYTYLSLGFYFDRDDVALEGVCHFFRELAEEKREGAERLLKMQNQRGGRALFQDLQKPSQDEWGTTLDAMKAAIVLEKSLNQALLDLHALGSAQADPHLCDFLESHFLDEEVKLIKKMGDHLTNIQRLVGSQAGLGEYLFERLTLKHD

CC[C@@H]1Cn2c(c3nc(-c4cc(Cl)cc(Cl)c4Cl)nc-3n(C)c2=O)N1
Potency [1]: inactive

Nn1cc(Br)c(=O)[nH]c1=O
Potency [1]: inactive

NC(CCC(=O)NCS(=O)(=O)O)C(=O)O (stereo not given)
outcome [2]: inactive
activity change, negative = inhibition ([3]; at 57.5 µM (top of the series)): 1.69% (inactive)
max response ([3]; measured here: cell count channel max response): 45.8%
max response ([3]; measured here: lipid channel max response): 46.4%
Potency [4]: inactive
Potency [5]: inactive
Potency [6]: inactive
Potency [7]: inactive
Potency [8]: inactive
Potency [9]: inactive
Potency [10]: inactive
Potency [11]: inactive
Potency [12]: inactive
Potency [13]: inactive
outcome [14]: inactive
outcome [15]: inactive
Potency [16]: inactive
Potency [17]: inactive
Potency [18]: inactive
Potency [19]: inactive
Potency [20]: inactive
outcome [21]: inactive
outcome [22]: inactive
activation [23]: 1.56% (inactive)
outcome [24]: inactive
Potency [25]: inactive
Potency [1]: inactive
Potency [26]: inactive
